Shown is part of a subset that was picked to be rich in hits.
GIRK2 act = Activators of human GIRK2-containing channels; P48051; HEK293 GIRK2/NPY4 cells, thallium flux fluorescence; activation (% efficacy), % for hits at 37.5 µM; 34,000 tested, under 10 active; AID 1259324;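 active = primary screen hit, no activity in plain HEK293 cells, and in GIRK2-only cells above 5% efficacy rising with concentration; inactive = the rest, including fluorescent compounds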;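 note: efficacy is normalized control-subtracted fluorescence 15 s after thallium addition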
Target sequence (P48051 whole entry, looked up): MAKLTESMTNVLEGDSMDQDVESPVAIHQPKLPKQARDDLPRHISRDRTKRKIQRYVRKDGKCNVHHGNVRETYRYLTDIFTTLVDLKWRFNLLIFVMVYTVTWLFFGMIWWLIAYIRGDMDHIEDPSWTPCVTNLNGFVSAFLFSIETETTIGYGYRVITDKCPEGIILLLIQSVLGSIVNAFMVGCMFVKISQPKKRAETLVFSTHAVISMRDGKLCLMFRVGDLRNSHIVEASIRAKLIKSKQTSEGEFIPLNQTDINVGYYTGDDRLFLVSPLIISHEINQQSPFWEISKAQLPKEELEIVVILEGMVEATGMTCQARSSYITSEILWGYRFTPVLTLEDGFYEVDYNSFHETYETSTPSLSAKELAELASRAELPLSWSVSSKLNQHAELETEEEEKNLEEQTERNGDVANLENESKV
GluA2 TARP mod = GluA2-stargazin AMPA receptor complex modulation; HEK293 GluA2+stargazin, membrane potential dye (FDSS), glutamate EC50; hits were called plate by plate, in both directions; calls only at 30 µM; 40,000 tested, 3.5% active; AID 1259245;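 active = any of four per-well response measures lying three or more SD from its plate-wide compound average, in either direction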
Large screens that a line does not name were inactive.

Cc1nnsc1C(=O)NCCn1nc(-n2cccn2)ccc1=O	none (no result: GluA2 TARP mod)
O=S(=O)(NCCC(O)c1cccs1)C1CC1 (stereo not drawn)	none
Cc1ccc(C(=O)Nc2ccc(Nc3nc(C)cc(N4CCCCC4)n3)cc2)cc1	GluA2 TARP mod active (no result: GIRK2 act)
Cn1c(=O)c2c(SCC(=O)N3CCCCCC3)ccnc2n(C)c1=O	none (no result: GIRK2 act)
CSc1ccccc1CN1CCC(CNC(=O)c2ccccn2)CC1	GluA2 TARP mod active
O=S(=O)(NC1(c2nc(-c3cnccn3)no2)CCCCC1)c1ccc(F)c(Cl)c1	GluA2 TARP mod active
Cc1cc(C)nc(Nc2nc(N)c3ccccc3n2)n1	GluA2 TARP mod active (no result: GIRK2 act)
COc1ccc(OC)c(-c2nnc(NC(=O)c3ccnn3C)o2)c1	none (no result: GluA2 TARP mod)
COC(=O)c1ccc(NC(=O)c2cc(=O)c(OC)co2)cc1	none
CCOc1ccc2ccccc2c1C(=O)NC1CCCC(O)C1 (stereo not drawn)	GluA2 TARP mod active
CCn1c(COc2ccc(Cl)c3cccnc23)nnc1SCC(N)=O (tested in a mixture with another compound)	none (no result: GIRK2 act)
Cc1nc(C)c(C(=O)N2CCN(c3ccc(N(C)C)nn3)CC2)s1	GluA2 TARP mod active
O=C1CN(C2CC2)C(=O)C(Cc2ccccc2)N1 (stereo not drawn)	none
COC(=O)N1CCC(CNC(=O)CCc2ccccc2)CC1	GluA2 TARP mod active
O=C(c1ccco1)N1CCc2ccc(NS(=O)(=O)Cc3ccccc3)cc21	none
CCOc1ccc(-c2cc(=O)n(CC(=O)Nc3ccccc3C(N)=O)cn2)cc1	none (no result: GluA2 TARP mod)
COc1ccccc1NC(=O)N1CCC(CNC(=O)c2cccc(C#N)c2)CC1	none
Cc1cccc(Nc2ccc(N3CCN(C(=O)Cc4c[nH]c5ccccc45)CC3)nn2)n1	GluA2 TARP mod active
CCCCn1c(C2CC(=O)N(c3ccc(C)c(Cl)c3)C2)nc2ccccc21 (stereo not drawn)	GluA2 TARP mod active (no result: GIRK2 act)
CC(=O)N1CCN(c2cc3c(cc2F)c(=O)c(C(=O)Nc2nc(C)c(C)s2)cn3C2CC2)CC1	none
COc1cccc2sc(NC(=O)c3cc(C)n(C)n3)nc12	GluA2 TARP mod active
Cc1ccc(C(=O)Nc2nnc(-c3cccs3)o2)cc1C	none (no result: GIRK2 act)
O=C(NCCOCCO)C(=O)Nc1c2c(nn1-c1ccccc1)CS(=O)(=O)C2	none
Cc1nc(C)c(C(=O)N2CCN(c3nc4c(C)c(C)ccc4s3)CC2)s1	none
CN(C1CCCC1)S(=O)(=O)c1ccc(C(=O)Nc2ccc3c(c2)OCO3)cc1	none (no result: GIRK2 act)
CC(=O)c1ccc(NC(=O)Cn2c(=O)n(Cc3ccccc3)c(=O)c3nscc32)cc1	GluA2 TARP mod active
CCOC(=O)c1c(SCC(=O)Nc2ccc(C(C)C)cc2)nc(=O)[nH]c1C	none (no result: GIRK2 act)
O=C(Cn1c(-c2cnccn2)nc2ccccc21)Nc1ccc(F)c(Cl)c1	GluA2 TARP mod active
Cc1ccnc(Nc2ccc(NCCNC(=O)Nc3cccc(C(F)(F)F)c3)nn2)c1	none (no result: GluA2 TARP mod)
O=C(CCS(=O)(=O)c1ccccc1)NCCc1csc2nc(-c3cccs3)nn12	none
COc1ccc(Nc2cc(C)nc(-n3cc([N+](=O)[O-])cn3)n2)cc1OC	none
O=S(=O)(/C=C/c1ccccc1)N1CCN(c2ccc(-c3ccco3)nn2)CC1	none
O=C(C1CC1)N1CCc2ccc(NS(=O)(=O)c3ccc4c(c3)OCCO4)cc21	none
CS(=O)(=O)c1cccc(S(=O)(=O)Nc2ccc([N+](=O)[O-])cc2)c1	none (no result: GluA2 TARP mod)
O=C(Nc1ccc(-n2cnnn2)cc1)c1csc(-c2cnccn2)n1	none
C=C(C)Cn1c(=O)c2c(nc3n(-c4cc(OC)ccc4OC)c(-c4ccccc4)cn23)n(C)c1=O	GluA2 TARP mod active
O=C(Nc1ccc(Cl)cc1)NC1CCCC(O)C1 (stereo not drawn)	none
CSc1ncccc1C(=O)N1CCC(CNC(=O)c2ccccc2F)CC1	GluA2 TARP mod active
Cc1cc(C(=O)Nc2sc3c(c2C#N)CCN(Cc2ccccc2)C3)on1	none (no result: GluA2 TARP mod)
Cn1c(=O)c2cc(C(=O)NCCc3ccccc3)sc2n(C)c1=O	none
COc1cn(CC(=O)Nc2cccc(Cl)c2)c(CSc2ccc(F)cc2)cc1=O	none
CC(=O)Nc1ccc(NC(=O)CSc2ccc(S(=O)(=O)C(F)(F)F)cc2[N+](=O)[O-])cc1	none (no result: GIRK2 act)
CC(C)C(=O)Nc1ccc(S(=O)(=O)NCC(c2ccccc2)N(C)C)cc1 (stereo not drawn)	none
COc1ccc(C(=O)Nc2nnc(-c3ccc(SC)cc3)o2)cc1OC	none
COc1ccc(C)cc1NC(=O)c1ccc(=O)n(Cc2cc(C)ccc2C)c1	none
COC(=O)c1ccc(C(=O)Nc2sc3c(c2-c2nc4ccccc4s2)CCN(C(C)C)C3)cc1	none (no result: GIRK2 act)
CC(c1ccccc1)n1c(C2CC(=O)N(Cc3ccccc3)C2)nc2ccccc21 (stereo not drawn)	GluA2 TARP mod active (no result: GIRK2 act)
COc1ccc(C(=O)Nc2nnc(-c3ccc(OC)c(OC)c3)o2)cc1OC	GluA2 TARP mod active
O=C(CCS(=O)(=O)c1ccc(Cl)cc1)Nc1nnc(-c2ccccn2)o1	GluA2 TARP mod active
CCCc1c(C(=O)NCc2ccccc2OC)nnn1-c1ccccc1	none
O=C(Nc1ccc(S(=O)(=O)NC2CCCCC2)cc1)C1CCCO1 (stereo not drawn)	GluA2 TARP mod active
Cc1cccc(Nc2ccc(N3CCN(C(=O)c4c(F)cccc4F)CC3)nn2)n1	none (no result: GluA2 TARP mod)
Cc1cc(NS(=O)(=O)c2ccc(C(C)C)cc2)n(C2CCS(=O)(=O)C2)n1 (stereo not drawn)	none
COCCn1c(=O)c2c(nc3n(-c4ccccc4C)c(-c4ccccc4)cn23)n(C)c1=O	none (no result: GIRK2 act)
Cc1ccc(Cn2cc(C(=O)Nc3c(C)cccc3C)ccc2=O)cc1	none
O=C(NCCCN1CCOCC1)C(=O)Nc1ccc(F)c([N+](=O)[O-])c1	GluA2 TARP mod active
COc1coc(C(=O)Nc2nc3ccc(Cl)cc3s2)cc1=O	GluA2 TARP mod active
Cc1ccc(C)c(Sc2cc(N3CCC(C(=O)NCC4CCCO4)CC3)ncn2)c1 (stereo not drawn)	GluA2 TARP mod active
CN1CCN(c2cc(OCCNC(=O)Cn3nc(-c4ccc5c(c4)OCO5)ccc3=O)ncn2)CC1	none (no result: GIRK2 act)
COc1ccc(Nc2cc(C)nc(-n3cc([N+](=O)[O-])cn3)n2)cc1Cl	GluA2 TARP mod active
O=C(c1cccs1)N1CCN(Cc2nc3ccccc3[nH]2)CC1	none
Cc1cc(C)c2c(n1)nn1c(NCCC3=CCCCC3)cc(C)nc21	none
CCOC(=O)c1sc2cccc(F)c2c1S(=O)(=O)Nc1ccc(OC)c(Cl)c1	none (no result: GIRK2 act)
Cc1ccccc1NS(=O)(=O)c1ccccc1	none (no result: GIRK2 act)
O=C(/C=C/c1cccs1)NCC1CCN(C(=O)c2cc3ccccc3o2)CC1	GluA2 TARP mod active
CCOc1cc(C(=O)Nc2ccc3c(c2)CCC(=O)N3CC(C)C)cc(OCC)c1OCC	none
O=C(Nc1ccc(Cl)cc1Cl)N1CCN(c2ccc(-c3ccco3)nn2)CC1	none
O=C(Cc1ccc(F)cc1)NNC(=O)c1cccn(Cc2ccc(Cl)c(Cl)c2)c1=O	none
O=C(Nc1cc(-c2cccs2)nn1CCO)c1nc2ccccc2s1	none
O=C(NCC1CCN(C(=O)c2ccccc2F)CC1)c1ccc2nsnc2c1	none
CCOc1ccc(C(=O)Nc2cccc(-c3cnc4n3CCC4)c2)cc1	GluA2 TARP mod active

Screening results as filed in PubChem.
